The record followed here is PubChem BioAssay (NCI).

About 79,000 compounds went through this panel and 15% of them were active in at least one assay; those are over-represented in the sample as a whole. Unmarked numbers belong to inactive results. Calls of active or inactive are those of the source. No stated cut-off is given here; in the data, active means growth inhibition above about 70%; inactive means the rest.

One assay can be described thus: NCI Yeast Anticancer Drug Screen. Data for the mec2-1 strain (AID 157). The conditions noted are these: S. cerevisiae mec2-1 strain, at 50.0 µM, stronger effect = higher value. The method, boiled down: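 Yeast mec2-1 mutant treated with compound. Readout: growth inhibition vs vehicle controls.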
As to `CC1CCN(CCOC(=O)C(c2ccccc2)C2C=CCCC2)C1C` (stereo not given), the growth inhibition is 58.9%.

`CC(CCCN(C)Cc1ccccc1)Nc1ccnc2cc(Cl)ccc12` (stereo not given): the growth inhibition is 98.3% (active).

Turning to `O=C(/C(Cl)=N/O)c1ccccc1`, the growth inhibition is 99.2% (active).

Take `CN(C)C1C[C@@H](O[Si](C)(C)C(C)(C)C)C=C1S(=O)(=O)c1ccccc1` (stereo not given in full): the growth inhibition was 47.8%.

As to `Nc1nnc(Cc2ccc(Br)cc2)o1`, the growth inhibition was 13.9%.

Take `CSc1nc(C)cc(SCc2ccc(Cl)cc2Cl)n1`: the growth inhibition is -20.6%.

On to `CC[N](CC)[Ge]([CH2]C)[CH2]C.CC[N](CC)[Ge]([CH2]C)[CH2]C`, for which the growth inhibition was 76.9% (active).

As to `Cc1c(-c2ccccc2)ccnc1/C=N/NC(=S)Nc1ccc(N(C)C)cc1`, the growth inhibition is 76.7% (active).

With `Cc1cc(C)nc(NS(=O)(=O)c2ccc(Nc3c4ccccc4nc4c(C(=O)NC(CO)(CO)CO)cccc34)cc2)n1`, the growth inhibition was -6.1%.

As for `CCCC(CCC)NCCOC(=O)C(CC)c1ccccc1` (stereo not given), the growth inhibition was 15.9%.

On to `OCCc1ccc(-n2cnc3c(Nc4ccc(Cl)cc4)ncnc32)cc1`, for which the growth inhibition is 43%.

Take `Cc1cccc(N2C(=O)c3ccccc3C2(c2ccccc2)N2CCCCC2)c1` (stereo not given): the growth inhibition is 28%.

For `CCCCN(CCO)CCNc1ccc(C)c2sc3ccccc3c(=O)c12`, the growth inhibition was 99.8% (active).

As for `Cc1ccc(C)c(C(=O)CCN)c1`, the growth inhibition is -10.7%.

Take `O=C1C(C(O)(C(F)(F)Cl)C(F)(F)Cl)CCCC1C(O)(C(F)(F)Cl)C(F)(F)Cl` (stereo not given): the growth inhibition was 99.7% (active).

As for `CC(C)c1cc2c(cc1O)C(O)C1(O)CCCC(C)(C)[C@H]1CC2` (stereo not given in full), the growth inhibition was 93.7% (active).

`CN(C)[C@@H]1C(=O)C(C(=O)NCNc2nc3n[nH]nc3c(=O)[nH]2)=C(O)[C@@]2(O)C(=O)C3=C(O)c4c(O)cccc4[C@@](C)(O)[C@H]3C[C@@H]12`: the growth inhibition was 11.2%.

As for `CCOC(=O)c1csc(=S)[nH]1`, the growth inhibition is 80.2% (active).

As for `CC(=O)[O-].O=C(N/N=C/c1ccccc1[O-])c1ccccc1.[Zn+2]`, the growth inhibition is 14.6%.

As to `Clc1ccc(C(CCOc2ccccc2Br)Cn2ccnc2)c(Cl)c1` (stereo not given), the growth inhibition is 99.7% (active).

As to `CCCC(C)C/C(C)=C\C(C)(C)C1CC(=O)N(CC)C1=O` (stereo not given), the growth inhibition was 80.7% (active).

Take `CSC(SC)=C1C(=O)NC(Cc2ccccc2)C1=O` (stereo not given): the growth inhibition is 36.1%.

For `CCCCCCSc1nc2ccc(N=Cc3ccccc3O)cc2s1`, the growth inhibition was 55.2%.

For `Cc1cc(C(=O)O)c(C)c2c1sc1ccccc12`, the growth inhibition was 27.2%.

Take `O=C(Nc1ccc(Cl)cc1)Nc1nnc2nc(C(C(=O)/C=C/c3ccccc3)c3nc4nnc(NC(=O)Nc5ccc(Cl)cc5)n4[nH]c3=O)c(=O)[nH]n12`: the growth inhibition was 48%.

In the case of `O=c1c(SSc2coc3ccccc3c2=O)coc2ccccc12`, the growth inhibition is 96.3% (active).

On to `C[n+]1c(/C=C/c2ccc(N3CCCC3)cc2)sc2ccccc21`, for which the growth inhibition is 99.2% (active).

Regarding `CCC(C(c1ccc(Cl)cc1)c1ccc(Cl)c(Cl)c1)[N+](=O)[O-]` (stereo not given), the growth inhibition was -4.05%.

`O=C1OC(C2OC(=O)C(=O)C2C(=O)c2ccc([N+](=O)[O-])cc2)C(C(=O)c2ccc([N+](=O)[O-])cc2)C1=O` (stereo not given): the growth inhibition is 59.1%.

Regarding `O=[N+]([O-])c1ccc(O)c(C2CCCCC2)c1`, the growth inhibition was 99.2% (active).

On to `O=C1c2ccccc2C(=O)N1/N=C\c1ccccc1[N+](=O)[O-]`, for which the growth inhibition is 4.9%.

Take `CC(C)(C)C(=O)CC(=O)C(F)(F)C(F)(F)C(F)(F)F.CC(C)(C)C(=O)CC(=O)C(F)(F)C(F)(F)C(F)(F)F.CC(C)(C)C(=O)CC(=O)C(F)(F)C(F)(F)C(F)(F)F.[Gd]`: the growth inhibition is 91.4% (active).

On to `Oc1ccc(N=Nc2ccccc2)cc1`, for which the growth inhibition was 99.5% (active).

Consider `Cc1cc(NC(=S)SCc2ccc(F)cc2)ccc1Br`, for which the growth inhibition was 92.8% (active).

Regarding `OC(CN1CCc2ccccc2C1)c1ccc2ccccc2c1` (stereo not given), the growth inhibition was 50.5%.

Consider `O=C1C=C/C(=C(/c2ccc(O)c(O)c2)c2ccccc2S(=O)(=O)O)C=C1O`, for which the growth inhibition was -0.5%.

Take `Cc1cc(N)c2cc(NC(=O)Nc3ccc4nc(C)cc(N)c4c3)ccc2n1`: the growth inhibition is 99% (active).

Regarding `CC(=O)N/N=C1/CC[C@@]2(C)C(=CC[C@H]3C4CCC(C(C)CCCC(C)C)[C@@]4(C)CCC32)C1(C)C` (stereo not given in full), the growth inhibition is 6.35%.

With `Cc1ncn(-c2ccccc2O)c1C`, the growth inhibition is 8.05%.

In the case of `Oc1ccc(-c2nnc(-c3ccccc3)nn2)cc1`, the growth inhibition is 8.95%.

The nature of a further assay: NCI Yeast Anticancer Drug Screen. Data for the sgs1 mgt1 strain (AID 161).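 Further: 0% = growth of cultures given vehicle only.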 The conditions noted are these: S. cerevisiae sgs1 mgt1 strain, at 5.0 µM (retest, dose inferred, filed as 0.5), stronger effect = higher value. A digest of the protocol: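 Read-out: growth inhibition vs vehicle controls. Cells: mutant yeast strain deficient in DNA damage repair.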
With `CC1CCN(CCOC(=O)C(c2ccccc2)C2C=CCCC2)C1C` (stereo not given), the growth inhibition is 53%.

In the case of `CC(CCCN(C)Cc1ccccc1)Nc1ccnc2cc(Cl)ccc12` (stereo not given), the growth inhibition is 99% (active).

With `O=C(/C(Cl)=N/O)c1ccccc1`, the growth inhibition is 51%.

Turning to `CN(C)C1C[C@@H](O[Si](C)(C)C(C)(C)C)C=C1S(=O)(=O)c1ccccc1` (stereo not given in full), the growth inhibition was -18%.

Turning to `Nc1nnc(Cc2ccc(Br)cc2)o1`, the growth inhibition was -3%.

On to `CSc1nc(C)cc(SCc2ccc(Cl)cc2Cl)n1`, for which the growth inhibition is -2%.

On to `CC[N](CC)[Ge]([CH2]C)[CH2]C.CC[N](CC)[Ge]([CH2]C)[CH2]C`, for which the growth inhibition was 56%.

Consider `Cc1c(-c2ccccc2)ccnc1/C=N/NC(=S)Nc1ccc(N(C)C)cc1`, for which the growth inhibition was 49%.

In the case of `Cc1cc(C)nc(NS(=O)(=O)c2ccc(Nc3c4ccccc4nc4c(C(=O)NC(CO)(CO)CO)cccc34)cc2)n1`, the growth inhibition is 0%.

Consider `CCCC(CCC)NCCOC(=O)C(CC)c1ccccc1` (stereo not given), for which the growth inhibition is 12%.

As to `OCCc1ccc(-n2cnc3c(Nc4ccc(Cl)cc4)ncnc32)cc1`, the growth inhibition was -4%.

`Cc1cccc(N2C(=O)c3ccccc3C2(c2ccccc2)N2CCCCC2)c1` (stereo not given): the growth inhibition was 4%.

As for `CCCCN(CCO)CCNc1ccc(C)c2sc3ccccc3c(=O)c12`, the growth inhibition was 29%.

In the case of `Cc1ccc(C)c(C(=O)CCN)c1`, the growth inhibition was 0%.

As for `O=C1C(C(O)(C(F)(F)Cl)C(F)(F)Cl)CCCC1C(O)(C(F)(F)Cl)C(F)(F)Cl` (stereo not given), the growth inhibition is 95% (active).

With `CC(C)c1cc2c(cc1O)C(O)C1(O)CCCC(C)(C)[C@H]1CC2` (stereo not given in full), the growth inhibition was -1%.

On to `CN(C)[C@@H]1C(=O)C(C(=O)NCNc2nc3n[nH]nc3c(=O)[nH]2)=C(O)[C@@]2(O)C(=O)C3=C(O)c4c(O)cccc4[C@@](C)(O)[C@H]3C[C@@H]12`, for which the growth inhibition is -7%.

As for `CCOC(=O)c1csc(=S)[nH]1`, the growth inhibition was -16%.

With `CC(=O)[O-].O=C(N/N=C/c1ccccc1[O-])c1ccccc1.[Zn+2]`, the growth inhibition was 1%.

`Clc1ccc(C(CCOc2ccccc2Br)Cn2ccnc2)c(Cl)c1` (stereo not given): the growth inhibition is 82% (active).

Regarding `CCCC(C)C/C(C)=C\C(C)(C)C1CC(=O)N(CC)C1=O` (stereo not given), the growth inhibition was -3%.

Turning to `CSC(SC)=C1C(=O)NC(Cc2ccccc2)C1=O` (stereo not given), the growth inhibition was 0%.

For the compound `CCCCCCSc1nc2ccc(N=Cc3ccccc3O)cc2s1`, the growth inhibition is 93% (active).

For `Cc1cc(C(=O)O)c(C)c2c1sc1ccccc12`, the growth inhibition is 12%.

`O=C(Nc1ccc(Cl)cc1)Nc1nnc2nc(C(C(=O)/C=C/c3ccccc3)c3nc4nnc(NC(=O)Nc5ccc(Cl)cc5)n4[nH]c3=O)c(=O)[nH]n12`: the growth inhibition was 4%.

As for `O=c1c(SSc2coc3ccccc3c2=O)coc2ccccc12`, the growth inhibition is 27%.

`C[n+]1c(/C=C/c2ccc(N3CCCC3)cc2)sc2ccccc21`: the growth inhibition is 95% (active).

Regarding `CCC(C(c1ccc(Cl)cc1)c1ccc(Cl)c(Cl)c1)[N+](=O)[O-]` (stereo not given), the growth inhibition is 4%.

As for `O=C1OC(C2OC(=O)C(=O)C2C(=O)c2ccc([N+](=O)[O-])cc2)C(C(=O)c2ccc([N+](=O)[O-])cc2)C1=O` (stereo not given), the growth inhibition was 10%.

With `O=[N+]([O-])c1ccc(O)c(C2CCCCC2)c1`, the growth inhibition is 62%.

With `O=C1c2ccccc2C(=O)N1/N=C\c1ccccc1[N+](=O)[O-]`, the growth inhibition is 3%.

As to `CC(C)(C)C(=O)CC(=O)C(F)(F)C(F)(F)C(F)(F)F.CC(C)(C)C(=O)CC(=O)C(F)(F)C(F)(F)C(F)(F)F.CC(C)(C)C(=O)CC(=O)C(F)(F)C(F)(F)C(F)(F)F.[Gd]`, the growth inhibition is 3%.

In the case of `Oc1ccc(N=Nc2ccccc2)cc1`, the growth inhibition was -6%.

With `Cc1cc(NC(=S)SCc2ccc(F)cc2)ccc1Br`, the growth inhibition was 58%.

On to `OC(CN1CCc2ccccc2C1)c1ccc2ccccc2c1` (stereo not given), for which the growth inhibition was 34%.

Regarding `O=C1C=C/C(=C(/c2ccc(O)c(O)c2)c2ccccc2S(=O)(=O)O)C=C1O`, the growth inhibition was -2%.

`Cc1cc(N)c2cc(NC(=O)Nc3ccc4nc(C)cc(N)c4c3)ccc2n1`: the growth inhibition was 99% (active).

On to `CC(=O)N/N=C1/CC[C@@]2(C)C(=CC[C@H]3C4CCC(C(C)CCCC(C)C)[C@@]4(C)CCC32)C1(C)C` (stereo not given in full), for which the growth inhibition was -7%.

As for `Cc1ncn(-c2ccccc2O)c1C`, the growth inhibition is -7%.

As to `Oc1ccc(-c2nnc(-c3ccccc3)nn2)cc1`, the growth inhibition was -66%.
